In the library only some 3.1% were active in any assay of this set; here they are far more common.
RAD54 inh – inhibitors of human RAD54 branch migration; 0.14% of 360,000 active; RAD54 Holliday junction branch migration, FAM/BHQ fluorescence; Q92698; AID 602329; inhibition, % at 10.4 µM;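 active = mean normalized replicate activity at least 40 and at least half of replicates scoring 40 or more; inconclusive = only one of the two criteria met; inactive = mean below 40 and under half of replicates reaching 40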;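 note: 0% = median of neutral control wells and 100% = median of positive control wells; inhibitors cause a drop in the FAM fluorescence signal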
AF4-AF9 inh – MLL-AF4/AF9 protein interaction inhibition; P42568; AlphaScreen, biotin-AF4 peptide binding to FLAG-AF9; inhibition, % at 10 µM; 0.47% of 350,000 active; AID 651704;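 active = every replicate reaching a set inhibition limit, whatever the replicate mean, cut at about 25% in these data; inconclusive = mean inhibition reaches that limit but some replicates miss it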;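 note: 0% = plate neutral control median and 100% = total signal loss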
RAD52 anneal inh – inhibitors of human RAD52 DNA annealing; recombinant RAD52 DNA annealing, FRET fluorescence; inhibition, % at 18.7 µM; 0.46% of 360,000 active;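 active = every replicate showing at least 50% inhibition; inconclusive = mean inhibition at least 50% but not in every replicate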
DENV2 CPE rescue – protects cells from dengue virus 2 cytopathic effect; 1.7% of 350,000 active; CPE inhibition, % at 9.99 µM; DENV2-infected cells, cytopathic effect rescue, plate reader; in the data active = CPE inhibition above about 20%, passing the limit was not always enough; inconclusive = no clear call, values can overlap the other calls; tested in BHK-21 cells;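 note: 0% = median of neutral control wells and 100% = median of positive control wells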
INS-1E GSIS act – GLuc luminescence reporter in INS-1E cells, primary screen for activators of glucose-dependent secretion of insulin; activation, % at 16.6 µM; 0.61% of 370,000 active; INS-1E GLuc reporter insulin secretion, 2-3 h;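 active = lowest replicate activation of at least 40%, so every replicate reaches that level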;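 note: 0% = median of neutral control wells and 100% = median of IBMX positive control wells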
dFosB act – mouse delta FosB homodimer activation. 0.99% of 340,000 active. P13346. activation, % at 25 µM. purified delta FosB, TAMRA-CDK5 oligo fluorescence polarization; percent of positive-control signal above neutral wells;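 active = mean activation above about 17%, with every replicate also reaching it, limit read from the data, passing the limit was not always enough; inconclusive = only one of the two conditions met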
Target sequence (P13346 whole entry, looked up): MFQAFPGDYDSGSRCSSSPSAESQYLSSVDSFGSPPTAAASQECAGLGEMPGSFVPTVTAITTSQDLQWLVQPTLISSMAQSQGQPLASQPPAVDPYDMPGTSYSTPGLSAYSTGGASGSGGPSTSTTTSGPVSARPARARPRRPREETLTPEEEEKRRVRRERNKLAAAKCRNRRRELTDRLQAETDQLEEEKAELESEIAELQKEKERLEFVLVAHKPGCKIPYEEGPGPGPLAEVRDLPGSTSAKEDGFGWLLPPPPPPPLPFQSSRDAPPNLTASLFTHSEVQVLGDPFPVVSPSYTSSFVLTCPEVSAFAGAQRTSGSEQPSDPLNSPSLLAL
* hit, by the source's call; ? = inconclusive; . = no result given; ! = not confirmed by another sample.

SMILES	RAD54 inh	AF4-AF9 inh	RAD52 anneal inh	DENV2 CPE rescue	INS-1E GSIS act	dFosB act
Cc1ccccc1N1C(=O)CC(Sc2nnc(-c3ccccc3)o2)C1=O (stereo unspecified)	-0.7	.	.	.	.	5.8
O=S(=O)(c1ccc2c(c1)OCCO2)N1CCCN(S(=O)(=O)c2c(F)cccc2F)CC1	-4.0	-5.7	-23.7	89.7*	8.3	-1.8
COC(=O)/C(C#N)=C/c1c(N2CCN(Cc3ccc4c(c3)OCO4)CC2)nc2c(C)cccn2c1=O	.	1.6	-8.5	0.0	21.6	-2.5
COc1cc(C(=O)N(C)CCOc2ccccc2)ccc1OCC(=O)Nc1cccc(C(F)(F)F)c1	1.4	-4.4	13.3	-8.7	-22.4	-16.4
CCNC(=O)[C@@H]1[C@@H](CO)[C@@H]2Cn3c(ccc(/C=C/c4ccccc4)c3=O)[C@@H]2N1C(C)=O	6.7	1.1	-0.9	62.5*	16.0	.
CCOc1ccc(C2c3c(oc4cc(C)c(C)cc4c3=O)C(=O)N2CCCN(C)C)cc1OC (stereo unspecified)	6.7	4.0	-2.3	-8.2	-0.4	28.7*
NC(=O)C1CCN(c2nc(-c3ccccc3)nc3ccccc23)CC1	10.7	.	.	.	57.8*	-12.6
Cc1ccc(C)c(NC(=O)c2ccc3ccccc3n2)c1	-5.1	.	.	.	30.8	-4.3
Cc1c2cc[n+](CCN3CCCCC3)cc2c(C)c2c1[nH]c1ccc(O)cc12	.	.	.	.	.	89.4*
CC(=O)N1CCN(c2nc(-c3cccs3)nc3ccccc23)CC1	.	-1.5	-13.4	-3.1	40.6*	-14.9
COc1cccc(CNC(=O)[C@@H]2[C@@H](CO)[C@@H]3Cn4c(cccc4=O)[C@H]2N3C(=O)C2CC2)c1	-6.8	-13.1	6.6	-2.1	7.1	.
C/C=C/c1ccc(C2[C@H]3CNC[C@@H]2N3S(=O)(=O)c2ccccc2OC)cc1 (stereo partly specified)	.	-3.4	5.0	0.5	7.4	.
Cc1cc(=O)n2nc(N3CCCC(C(=O)NCc4ccc(F)cc4)C3)sc2n1 (stereo unspecified)	12.8	-3.7	-0.8	-5.2	-3.2	-6.5
CO[C@H]1CN(C)C(=O)c2cc(NC(=O)Cc3ccccc3)ccc2OC[C@H](C)NC[C@H]1C	3.6	1.4	17.3	2.8	-0.9	.
CO[C@H]1CN(C)C(=O)c2cc(NC(=O)C3CC3)ccc2OC[C@H](C)N(C)C[C@H]1C	-2.6	-1.4	6.8	18.7	9.7	.
Nc1cccc(C(=O)OCC(=O)Nc2cccc3c2C(=O)c2ccccc2C3=O)c1	.	.	.	.	-0.2	-5.4
COc1ccc2c3c([nH]c2c1)[C@H](CO)N(C(C)=O)CC31CN(Cc2ccccc2Cl)C1	.	26.3*	9.0	1.4	18.2	.
COC(=O)c1ccc2c(c1)NC(=O)C(N(CC(C)C)CC(C)C)S2 (stereo unspecified)	-0.6	-5.4	-43.6	?	45.8*	-9.0
COc1cc(CN2CC3(CN(C(=O)c4cccnc4)C3)c3c([nH]c4cc(OC)ccc34)[C@@H]2CO)cc(OC)c1	.	-5.8	-0.5	13.0	24.7	.
Nc1[nH]c(C(=O)c2ccccc2)c(-c2ccc(F)cc2)c1C(=O)NCCc1c[nH]c2ccccc12	.	2.2	-16.8	-11.4	-27.6	.
O=C(C[C@@H]1C[C@@H]2c3cc(NS(=O)(=O)c4ccc(F)cc4)ccc3O[C@@H]2[C@H](CO)O1)NCCc1ccccc1	5.8	-0.2	-8.2	57.7*	-13.4	.
N#C[C@@H]1[C@H](c2ccccc2C2=CCCCC2)[C@H](CO)N1S(=O)(=O)c1cccc(F)c1	.	-3.5	-1.8	-6.1	-2.0	.
O=S(=O)(c1cccs1)N1CCCCN2[C@H](CO)[C@H](c3ccc(C4=CCCCC4)cc3)[C@H]2C1	-3.2	-4.3	57.4*	15.1	.	.
Cn1nc(-c2ccc(Cl)cc2)nc2c(=O)n(C)c(=O)nc1-2	58.5*	-1.6	.	.	.	.
CCCNC(=O)C1(C)CCN(C(=O)c2cccc(C(F)(F)F)c2)C1 (stereo unspecified)	2.0	-2.1	-14.5	-3.8	44.8*	.
SMILES	RAD54 inh	AF4-AF9 inh	RAD52 anneal inh	DENV2 CPE rescue	INS-1E GSIS act	dFosB act
CNc1nc(Nc2ccc(Br)cc2)nc(N)c1[N+](=O)[O-]	.	.	.	.	49.7*	-0.1
CN1CCc2c(sc(NC(=O)c3ccc4ccccc4c3)c2C(N)=O)C1	?	.	.	.	.	-17.8
COCC(=O)N1CC[C@H]2[C@@H]1c1cc(-c3ccc(OC)cc3)ccc1N(C)[C@H]2CO	3.3	-3.7	7.8	11.4	3.6	.
COc1ccc(CCNC(=O)CCn2c(=O)c3cccn3c3cccnc32)cc1OC	-1.2	0.5	-3.2	13.0	64.7*	4.6
CCNC(=O)[C@@H]1[C@@H](CO)[C@@H]2Cn3c(ccc(C4=CCCCC4)c3=O)[C@H]1N2Cc1ccncc1	-10.6	-1.5	0.0	-4.3	1.3	.
C[C@H](CO)N1C[C@H](C)[C@@H](CN(C)S(=O)(=O)c2cccs2)Oc2ccc(NS(=O)(=O)c3cccs3)cc2CC1=O	.	.	.	.	7.6	.
Cn1c(=O)n(CCc2ccccc2)c2ccccc21	-3.1	2.8	-7.6	-0.8	14.9	0.5
CC(NC(=O)CN1CCCC1)c1ccccc1 (stereo unspecified)	-2.9	-2.7	-16.0	23.6*	-5.4	7.3
CO[C@H]1CC[C@@H]2CCN(C)C(=O)C[C@@H](c3ccccc3)CN(C)C(=O)c3cccc(C#N)c3OC[C@H]1O2	6.3	-1.3	-7.6	-3.4	17.4	.
CC(C)NC(=O)N(C)C[C@H]1Oc2ccc(NC(=O)CCCN(C)C)cc2C(=O)N([C@H](C)CO)C[C@@H]1C	-6.1	-1.1	-10.7	0.5	14.2	.
Cc1ccc(S(=O)(=O)N(C)C[C@H]2OCCCC[C@@H](C)Oc3ccc(NS(=O)(=O)c4ccccc4)cc3C(=O)N([C@@H](C)CO)C[C@@H]2C)cc1	-7.0	-0.6	-7.1	5.9	6.3	.
COC(=O)C1=C(C)N(Cc2ccc(Cl)cc2)C(=S)NC1c1cccc(OC)c1 (stereo unspecified)	.	.	-14.3	-8.2	-33.1	.
C[C@H]1CN([C@@H](C)CO)C(=O)c2cc(C3=CCCC3)cnc2O[C@H]1CN(C)C(=O)C1CCC1	4.2	-9.2	-10.4	1.0	2.7	.
COc1cc(OC)cc(C(=O)Nc2ccc3nc4n(c(=O)c3c2)CCCC4)c1	-2.1	0.4	-12.0	118.6*	8.9	-19.3
CCCNC(=O)C[C@@H]1CC[C@@H]2[C@H](COC[C@H](O)CN2Cc2cccc(F)c2)O1	-5.9	0.1	-1.0	-1.2	-2.8	.
O=C1CCc2cc(S(=O)(=O)NCCc3ccc(Cl)cc3)cc3c2N1CC3	7.2	-0.1	2.6	96.9*	18.2	-5.8
CC(=O)N[C@H]1C=C[C@H](CC(=O)NCc2ccc(Cl)cc2)O[C@H]1CO	-1.0	-0.7	-10.7	32.0*	-1.1	.
C[C@@H]1CN([C@@H](C)CO)C(=O)Cc2cc(NC(=O)Nc3cccc4ccccc34)ccc2O[C@@H]1CN(C)S(C)(=O)=O	0.4	2.2	21.7	65.7*!	2.6	-9.2
